Reference: PubChem BioAssay

What follows are compounds tested on Human papillomavirus type 1a protein E7 (residues 44-93) (assay: HPV1a E7 fragment binders on microarrays, primary screen, biochemical, small-molecule microarray, residues 44-93, 635 nm fluorescence (AID 1108;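 note: E7 fragment applied at 1 µg/mL in TBST for 1 h at 4 C; score combines spot fluorescence with its signal to noise ratio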)). Conditions: small-molecule microarray binding, fluorescence 635 nm; higher = more signal.

Structure (SMILES) | composite z-score
CCN1C(=O)[C@H]2[C@H]3[C@H](O)[C@H](O)CC(=NOC[C@@H](C)[C@H](OCc4ccccc4)C(C)C)[C@@H]3CC[C@H]2C1=O | 0.306
CCOC(=O)NN=C1C[C@@H](O)[C@@H](O)[C@@H]2[C@@H]3C(=O)N(C4CCCCC4)C(=O)[C@@H]3CC[C@@H]12 | 0.0883
CCc1cc2c(nc1CC)CCN(CCC(C)=NOC[C@@H](O)[C@H]1O[C@@H]3OC(C)(C)O[C@@H]3[C@H]1O)C2 | 0.176
CC(C)NC(=O)[C@@H]1c2ccccc2C(=O)N(CC23CC4CC(CC(C4)C2)C3)[C@H]1c1ccc(CO)cc1 | 1.36
CN1C(=O)C2C=CC(C(O)C(c3ccccc3)c3ccccc3)N(NC(=O)OC(C)(C)C)C2C1=O (centres undefined) | 1.32
CC(C)(C)OC(=O)CC[C@]1(C(N)=O)COC(c2ccc(OCCCO)cc2)=N1 | 0.0119
C/C=C\[C@@H](NCc1ccccc1Br)[C@@H](O)Cc1ccccc1 | -0.594
CCOC(=O)C1=CC[C@H]2C(=O)N(CC)C(=O)[C@@H]12 | 1.19
COC(=O)C1(C)C=C2C(=C(c3ccccc3)C(=O)C2C)CN1 (centres undefined) | -1.06
CO[C@@H]1COC(=O)CC=C[C@@H](C)[C@@H]2C=C[C@H](O)[C@@H](COC(=O)CCC[C@H]1C)O2 | -1.05
CCOC(=O)[C@H](Cc1ccccc1)NC(=O)CCC1CC(OC(=O)NCc2ccc3c(c2)OCO3)CC2(CCCC(COC(=O)NCC(c3ccccc3)c3ccccc3)O2)O1 (some centres undefined) | 1.39
CN1C(=O)C2C(C1=O)C1C=C(CCCO)C2C(c2ccc(CN3CCCC3)cc2)N1C (centres undefined) | -0.0161
[N-]=[N+]=NCc1ccccc1[C@@H]1OC(c2ccc(OCCCO)cc2)=N[C@]1(Cc1ccccc1)C(=O)N1CCOCC1 | 0.0452
CO[C@@H]1COC(=O)CCC[C@@H](C)[C@H](OC)COC(=O)CCC[C@H]1C | -0.341
C=COC[C@H]1CN2[C@@H](CC[C@@H](C)[C@@H]2c2ccc(Br)cc2)C(=O)O1 | 0.864
CC(C)=CCCC(C)=CCON=C1[C@H]2CCn3c(=O)n(Cc4cc5c(cc4Cl)OCO5)c(=O)n3[C@H]2[C@H](O)[C@@H]2O[C@H]12 | -0.118
C=CCOC(=O)[C@H]1[C@@H]2C(=O)O[C@@H](c3ccccc3)[C@@H](c3ccccc3)N2[C@@H](c2ccc(OCCOC(=O)[C@H]3C[C@H]4C(=O)N5CCC[C@H]5C(=O)N4[C@H]3c3cccc(OCCO)c3)cc2)[C@]12C(=O)Nc1ccc(I)cc12 | 1.43
COc1ccc(-c2ccc3c(n2)CCCN3CC(O)CN2CCCc3nc(C)c(C)cc32)cc1 (centres undefined) | 1.02
COC(=O)[C@@]1(Cc2ccccc2)[C@H]2c3cc(C(=O)N4CCCC4)n(Cc4ccccn4)c3C[C@H]2CN1C(=O)c1ccccc1 | 1.5
CC(C)NC(=O)[C@@]1(C)c2ccccc2C(=O)N(Cc2cc(F)cc(C(F)(F)F)c2)[C@H]1c1ccc(CO)cc1 | 1.3
CO[C@H]1COC(=O)[C@H](C)COC(=O)CC=C[C@@H](C)[C@H](OC)COC(=O)CC=C[C@@H]1C | -0.797
CC(=O)OC[C@H]1O[C@H](CCON=C(C)CCC(=O)OC[C@H]2O[C@H](C#Cc3ccccc3)C=C[C@@H]2Oc2ccc(C)cc2)C=C[C@@H]1OC(C)=O | -0.187
CN(C)C(=O)[C@@]1(Cc2ccccc2)N=C(c2ccc(OCCCO)cc2)O[C@H]1c1ccccc1CN=[N+]=[N-] | 1.1
C=CCC(OC(C)=O)[C@@H]1[C@@H](N(Cc2cc3ccccc3o2)C(=O)Cc2ccc(F)cc2)c2cc(OCCCO)ccc2N1C(=O)Cc1ccc(OC)cc1 (some centres undefined) | -1.07
COc1ccc(O[C@H]2C=C[C@@H](c3ccccc3)O[C@@H]2COC(=O)CCC(C)=NO[C@H](C)c2cn([C@@H]3COC[C@H]3O)nn2)cc1 | 0.765
O=C(NN=C1C[C@@H](O)[C@@H](O)[C@@H]2[C@@H]3C(=O)N(c4cccc(Oc5ccccc5)c4)C(=O)[C@@H]3CC[C@H]12)OCc1ccccc1 | -0.142
C=CCOC(=O)[C@H]1[C@@H]2C(=O)O[C@@H](c3ccccc3)[C@@H](c3ccccc3)N2[C@@H](c2ccc(OCCOC(=O)[C@H]3C[C@H]4C(=O)N[C@@H](Cc5ccccc5)C(=O)N4[C@H]3c3ccc(O)cc3)cc2)[C@]12C(=O)Nc1ccccc12 | 0.516
COCCCNC(=O)[C@@]1(Sc2ccc(C)cc2)CC(=O)N(Cc2ccccc2)[C@@H]1c1ccc(CO)cc1I | 0.362
CCCCCN1CC=CC23O[C@@H]4C=CCOC(=O)[C@@H]4[C@H]2C(=O)N(C(CO)C(C)C)[C@@H]3C1=O (some centres undefined) | -0.516
